The results in this text go back to ChEMBL document CHEMBL4513216, “Probing the Open Global Health Chemical Diversity Library for Multistage-Active Starting Points for Next-Generation Antimalarials” (ACS Infect Dis, 2020).

Among all 69,000 compounds or so, about 8,600 (12%) showed an effect of 50% or more. The list comes from a sample in which strong results are over-represented; it also holds similar structures and randomly drawn compounds.

The assay has as its system Plasmodium berghei. The assay can be described thus: Screen against P. berghei liver stage (PbLuc), transformed with Luciferase, at 10uM. It counts as functional, HepG2. The settings on record: tested at 10 uM.
Turning to `N#Cc1cn[nH]c1NCc1cc(I)cc(I)c1O`, the INHIBITION was 19.7%.
As to `CCc1c(C(=O)N2CCN(C)[C@@H]3CS(=O)(=O)C[C@@H]32)[nH]c2ccccc12`, the INHIBITION is reported as 60.1%.
For `COc1cc(S(=O)(=O)N2CCc3ccccc32)cc(C(=O)O)c1OC`, the INHIBITION is reported as 48.2%.
Consider `Cc1nc(CN2CCCC2c2nc(C(C)C)no2)cs1` (centres undefined), for which the INHIBITION was found to be 36.8%.
The figure for `CCCNC(=O)Cn1nc(C(C)C)c2cnn(C(C)(C)C)c2c1=O` is -7.35%.
As for `CN(Cc1ccco1)C(=O)CN1C(=O)c2cc(Cl)c(Cl)cc2C1=O`, the INHIBITION is reported as 39.2%.
In the case of `CC(=O)N1C[C@H]2CCCN(S(=O)(=O)c3ccc(Cl)s3)[C@H]2C1`, the INHIBITION is 3.48%.
Consider `Cc1cnc(N2C[C@H]3CCN(CC4CC4)C[C@H]3C2)nc1`, for which the INHIBITION is listed as -21.7%.
For the molecule `CCc1ccc(C(=O)Nc2cccc(CN3CCCC3C(N)=O)c2)cc1` (centres undefined), the INHIBITION was -40.7%.
Regarding `COc1ccc(N2CCN(C(=O)c3cc(=O)c(OC)c[nH]3)CC2)cc1`, the INHIBITION turned out to be -13.8%.
In the case of `Cc1ncc2c(n1)CCN(Cc1nc(Cc3ccccc3)no1)C2`, the INHIBITION is -154%.
In the case of `COc1cccc(CNC(=O)CCOc2ccccc2C)c1`, the INHIBITION was 2.43%.
`COCC1CC2(CCN(C(C)=O)CC2)CN1Cc1csc(C)n1` (centres undefined): the INHIBITION is 79.6%.
For `Cc1cccnc1NC(=O)N(CCO)Cc1ccsc1` the value was -6.75%; for `Cc1ccc2nc(-c3cnc(N)nc3)cc(C(=O)N(C)C)c2c1`, 13.5%.
As for `Cc1cccc(CNC(=O)Nc2ccn(CCCC(=O)N(C)C)n2)c1`, the INHIBITION is given as -6.52%.
The figure for `O=C(NCCNc1ncccn1)N1CCN(C2CCCC2)CC1` is 21.6%; for `O=C1CC(c2ccc3c(c2)OCO3)c2c(n3ccsc3nc2=O)N1` (centres undefined) it is 5.85%; for `OC(CNCCc1nnc2ccccn12)c1ccc(F)c(F)c1` (centres undefined) it is -55.3%.
Turning to `Cc1nc(N(C)C)nc(C)c1NC(=O)c1ccccc1F`, the INHIBITION amounted to 64.3%.
The figure for `CC(C)c1ncc(Cl)c(C(=O)N2CCN(C3CC3)CC2)n1` is 40.7%; for `Fc1ccc(OCCCNC2=NCCCN2)cc1` it is 35.4%.
The figure for `Cc1nc(N2CCCC2)nc2c1CCN(C(=O)N1CCCC1)CC2` is -23.3%.
Take `Cc1cc(C)n(CC2CN(Cc3nc(C)c(C)o3)CCO2)n1` (centres undefined): the INHIBITION amounted to -47.6%.
The figure for `COC(=O)c1cccn1C1CCN(Cc2cnc3ccccn23)CC1` is 66.8%; for `CS(=O)(=O)NC[C@@H]1OC[C@H]2CN(Cc3ccccc3)CC[C@H]21` it is -54.9%; for `COCCN1C2(CCN(C(=O)c3cccs3)C2)c2ccccc2S1(=O)=O` (centres undefined) it is 8.03%.
`Cn1cc(CN2CCc3nc(-c4ccccn4)nc(O)c3C2)cn1`: the INHIBITION is on record as 52.3%.
Consider `CCn1nccc1CNC(=O)CCC1CCCC1`, for which the INHIBITION is 13%.
`CC(C)c1ocnc1C(=O)N1CCC(=O)Nc2cccnc21`: the INHIBITION was 4.13%.
As to `Cc1nc(Nc2cnccn2)cc(C2CCN(CCO)C2)n1` (centres undefined), the INHIBITION was 23.2%.
Take `CN1Cc2c(C(=O)Nc3cccnc3)ncn2-c2ccccc2S1(=O)=O`: the INHIBITION was 45.1%.
Consider `CCCN1Cc2ccccc2NC(=O)C12CCNC2` (centres undefined), for which the INHIBITION is given as 38.3%.
Take `COc1cccc2c1OCC(Cc1cc(C(=O)N3CCCC3)ccn1)C2` (centres undefined): the INHIBITION is recorded as 57.2%.
As to `Cc1ccc(C(=O)NCC(O)c2cnn(C)c2)c(Br)c1` (centres undefined), the INHIBITION was determined as 29.7%.
The figure for `COc1ccccc1NC(=O)NCCCC(=O)Nc1cn[nH]c1` is -12.1%; for `CC(C)c1cc(NC(=O)CN2CCC(N3CCNC3=O)CC2)on1` it is 17.3%; for `Cc1cc(N(C)C)nc(C2COCCN2Cc2nccn2C)n1` (centres undefined) it is 20.6%.
Take `Cc1cnn(C2CCCN(C(=O)c3cc(C4CC4)on3)C2)c1` (centres undefined): the INHIBITION stood at 59%.
On to `Cc1ccc(C(=O)N2CCN(Cc3ccc(C#N)cc3)CC2)n1C`, for which the INHIBITION turned out to be 54.4%.
As for `Cc1ccc2c(c1)c(C)cc(=O)n2CCCN`, the INHIBITION came out at -17%.
As to `O=C(CCn1cncn1)NC1CCS(=O)(=O)C1` (centres undefined), the INHIBITION is 49.9%.
On to `O=C(Cc1ccsc1)N1Cc2nc(CN3CCCCC3)oc2C1`, for which the INHIBITION was 31.5%.
For `CCCn1ccnc1-c1cccc(NC(=O)[C@H]2CCC(=O)N2)c1`, the INHIBITION is 24.3%.
For `CN(C)C(=O)CN1CCOCC2(CCN(c3ncc(F)cn3)CC2)C1`, the INHIBITION is on record as -3.26%.
As for `Cn1ncc2c(N3CCCN4CCC[C@H]4C3)nc(C(C)(C)C)nc21`, the INHIBITION is reported as 31.6%.
As for `O=C(CCC1CCCC1)NCCn1nc(C2CCNC2)c2cccnc21` (centres undefined), the INHIBITION is 38.7%.
Regarding `Cc1noc(C(C)C)c1C(=O)NCCCN1CCCC1`, the INHIBITION was found to be 66.2%.
For `Cn1cc(C2CC(=O)NC23CCN(C(=O)c2cccnc2)CC3)cn1` (centres undefined) the value was 33.4%; for `CCC(C)(C)n1nnnc1C(c1cccs1)N1CCc2ccccc21` (centres undefined), 42.6%.
For `Cc1ccc(N2CC[C@H]3CO[C@H](CN(C)Cc4ccco4)[C@H]3C2)nn1` the value was 53.4%.
For `Nc1cc2c(nn1)CCN(C(=O)c1cccnc1Oc1ccccc1)C2` the value was -18.7%; for `CC(=O)NCC1CCN(Cc2nc(C3CC3)no2)CC1`, 57.5%; for `CS(=O)(=O)N1CCO[C@@H]2CCN(Cc3ccncc3)CC[C@H]21`, 23.6%.
In the case of `c1ccc(CNc2nc(N3CCOCC3)nc3nccnc23)cc1`, the INHIBITION amounted to 30.7%.
As for `CN(C)S(=O)(=O)N1C[C@H]2CC[C@@H](C1)N(CCC(=O)NCc1ccco1)C2`, the INHIBITION came out at 66.9%.
Take `O=C(c1cccs1)N1CCc2ncnc(C3CCOC3)c2CC1` (centres undefined): the INHIBITION was 53.2%.
With `CS(=O)(=O)NCCCN1CCCCC1c1cc2ccccc2[nH]1` (centres undefined), the INHIBITION was found to be 52%.
The figure for `CCCN1C(=O)[C@@H]2CC[C@H]1CN(S(=O)(=O)c1cccc(Cl)c1)C2` is -26.8%; for `Cn1ccnc1CN1CCC2(CCC(=O)N2CCN2CCCC2)CC1` it is 35.2%; for `COCCN1CC[C@@H]2OC(COCC(=O)N3CCCC3)CC[C@@H]21` (some centres undefined) it is -36%.
Take `CS(=O)(=O)c1cccc(OCC(=O)N2CCCC2c2ccc[nH]2)c1` (centres undefined): the INHIBITION stood at 61.6%.
On to `Cc1cc(=O)[nH]c(=O)n1COCc1ccccc1`, for which the INHIBITION is recorded as 13.6%.
For the molecule `COCc1nc(C2CC2)nn1-c1cc(Cl)ccc1OC`, the INHIBITION worked out at 51.1%.
Regarding `COc1ccc(CN2CCO[C@H]3CN(C4CCC4)CC[C@H]3C2=O)cc1`, the INHIBITION is 17.2%.
For the molecule `O=C(c1ccncc1)N1CCCn2nnc(COCCO)c2C1`, the INHIBITION is 29.8%.
For `CNc1cncc(C2CCCN2C(=O)c2ccc3c(c2)OCCO3)n1` (centres undefined) the value was 30.8%; for `Cn1ccc(C(=O)NCc2ccccc2CN2CCCC2)cc1=O`, 13.6%.
For the molecule `C[C@@H](N)C(=O)N1CCC(c2[nH]ncc2-c2ccccc2)CC1`, the INHIBITION came to 36.15%.
The figure for `Oc1cc(C2CCCN(Cc3cccs3)C2)nc(-c2ccccn2)n1` (centres undefined) is 81.5%; for `CNC(=O)c1nc(COc2c(C)occc2=O)no1` it is -11.9%; for `O=C(N1CCCO1)[C@@]12CCO[C@@H]1CCN(Cc1ccsc1)C2` it is 14.5%.
Take `O=C(c1ccc2c(c1)CCC2)N1CCN(c2ccc(Cl)cn2)CC1`: the INHIBITION was 11.1%.
For `Cc1cccc(CN(Cc2cccnc2)C2CC(C)(C)NC(C)(C)C2)n1` the value was 35.2%; for `O=C(c1cccnc1)N1CCCC(Cc2nccs2)C1` (centres undefined), -9.27%.
For `CC(C)(C)c1noc(CCC(=O)NCC2CCS(=O)(=O)C2)n1` (centres undefined) the value was 26.4%; for `CCN(CC1CN(Cc2cccc(C#N)c2)CCO1)c1cccnn1` (centres undefined), 58.5%.
`O=C(Cc1c[nH]c2ccccc12)N1CCC(Nc2cccnc2)CC1`: the INHIBITION is reported as -12.2%.
For the molecule `CCOC(=O)[C@@H]1[C@@H](c2ccccc2)CN2CCN(C(=O)N(C)C)C[C@H]12`, the INHIBITION is recorded as 32.1%.
For `O=C(CNCCn1cccn1)NCC1(c2ccccc2)CCCC1`, the INHIBITION is recorded as -23.9%.
Take `CC1(C)CC(n2cc3nc(N4CCOCC4)[nH]cc-3c2=O)CC(C)(C)N1`: the INHIBITION is listed as 60.1%.
Consider `c1coc(CN2CCC3(CCOCC3COCC3CC3)CC2)c1` (centres undefined), for which the INHIBITION was determined as 18.6%.
On to `COc1ccc2nnc(CCCC(=O)NCCc3ccccc3)n2n1`, for which the INHIBITION is -31%.
As for `Cc1noc(CN2CCN(C(=O)c3ccccn3)CC2)n1`, the INHIBITION is 37.3%.
Consider `CN1CCN(c2cc(CNC(=O)c3cccnc3O)ccn2)CC1`, for which the INHIBITION is reported as 18.36%.
On to `CC1CN(c2ccc(C#N)cn2)CCN1c1ccc2nncn2n1` (centres undefined), for which the INHIBITION amounted to -9.69%.
On to `Cc1nc(C2CCCN2CCCS(=O)(=O)c2ccccc2)no1` (centres undefined), for which the INHIBITION is given as 3.603%.
The figure for `CCC1=NN2C(=N)/C(=C/c3cccc(Cl)c3)C(=O)N=C2S1` is 37.7%; for `CCn1ccnc1CN1CCCC(CO)(Cc2cccc(Cl)c2)C1` (centres undefined) it is 79.3%.
The figure for `CC(O)CN(C)c1cc(C(F)(F)F)nc(-c2cccnc2)n1` (centres undefined) is 16.6%.
The figure for `OC1(CN2CCCC2)COCCN(c2cc(C(F)(F)F)ccn2)C1` (centres undefined) is -16%.
With `CCOC[C@@H]1CCC[C@]12CN(S(=O)(=O)c1cn(C)cn1)CCO2`, the INHIBITION is on record as 35.5%.
Turning to `Cc1nnnn1-c1cc(NCc2cccc(C#N)c2)ccc1F`, the INHIBITION is on record as 31%.
The figure for `Cn1cnc(S(=O)(=O)N2C[C@H]3CC[C@@H](C2)N(Cc2cscn2)C3=O)c1` is 10.5%; for `COc1cccc(S(=O)(=O)CCN2CCCCC2)c1` it is -11.1%; for `Cc1cc(C(=O)N2CC[C@H]3[C@H]2CCN3S(C)(=O)=O)c(C)o1` it is 39.4%.
In the case of `O=C(OCC1CCCN(C(=O)c2ccccc2)C1)c1cscn1` (centres undefined), the INHIBITION is listed as 10.6%.
For the molecule `CCn1nc(C)c2ncnc(N3CCCC(C)C3)c21` (centres undefined), the INHIBITION was determined as 26.9%.
`Cc1cc(C[C@@H]2COC[C@H]2NCc2ccc(C(C)C)cc2)on1`: the INHIBITION was 28%.
For `CCOCCC(=O)N1C[C@@H]2CC[C@H]1CN(c1ncccn1)C2` the value was 43.2%.
For the molecule `Cc1ccsc1CN1C[C@@H]2COC[C@]2(CNC(=O)c2ccco2)C1`, the INHIBITION stood at 63.7%.
As for `Cc1cnn(CC2CCCCN2C(=O)c2ccccc2-n2cccn2)c1` (centres undefined), the INHIBITION is reported as 38.8%.
Consider `O=C(NCCC1CCCCO1)c1cc(COc2ccccc2F)[nH]n1` (centres undefined), for which the INHIBITION amounted to 25.4%.
For `Cc1cc(C)n(CCC(=O)N2CCC(c3nc(C)no3)CC2)n1` the value was 47.4%.
